An excerpt weighted towards active compounds, which were near 4.6% of everything screened.
D1 PAM = potentiators of human D1 dopamine receptor | P21728 | HEK293 TREx D1 cells, calcium flux, dopamine EC20 potentiation | potentiation, % at 10 µM | 360,000 tested, 0.036% active; in the data active = potentiation above about 30%
D1 antag = human D1 dopamine receptor antagonism; 360,000 tested, 3.2% active; HEK293 TREx D1 cells, calcium flux, dopamine EC80; active compounds read low; activity change, negative = inhibition, % at 10 µM; P21728; in the data active = activity change below about -30%
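Kinetic fluorescence of a calcium dye serves as the read-out. D1-expressing Hek293 Trex cells, induced overnight at 30 C, are exposed to compound for 180 s before an EC80 dopamine addition, then read 180 s further.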
TRHR enhancer = TRH receptor (human) allosteric enhancement; AID 493056; TRHR cells, fluo-8 calcium fluorescence, EC20 TRH enhancement; 360,000 tested, 0.66% active; enhancement, % at 2 µM; P34981; in the data active = enhancement above about 30%
Target sequence (P34981 whole entry, looked up): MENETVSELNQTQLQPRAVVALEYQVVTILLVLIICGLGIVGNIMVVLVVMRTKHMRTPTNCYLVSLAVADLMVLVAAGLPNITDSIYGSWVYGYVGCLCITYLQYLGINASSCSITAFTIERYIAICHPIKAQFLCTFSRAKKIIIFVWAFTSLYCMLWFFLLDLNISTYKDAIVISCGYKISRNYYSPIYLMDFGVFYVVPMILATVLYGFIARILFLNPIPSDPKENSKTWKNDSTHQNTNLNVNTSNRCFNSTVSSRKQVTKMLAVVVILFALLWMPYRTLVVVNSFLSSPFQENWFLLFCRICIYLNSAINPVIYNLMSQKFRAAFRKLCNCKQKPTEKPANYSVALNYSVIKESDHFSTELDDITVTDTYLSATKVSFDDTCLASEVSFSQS
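Enhancer read-out: after compound pinning and an initial kinetic agonist-mode read, an EC20 of TRH (10 nM final) was injected and fluo-8 calcium signal (Ex 480/Em 530) followed at 1 s/cycle for 100 cycles in TRHR-expressing cells.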
Epigenetic derep = derepresses silenced GFP reporter in murine cells | murine LDR cells, GFP reporter derepression, 30 h | Potency, µM (series often up to 53.9 µM), actives largely listed as activators | 280,000 tested, 0.2% active; active = well fitted activation curve with a large enough effect; inconclusive = small, poorly fitted or top-dose-only effect; also: nearly all actives have a fitted effect of over 60% in size
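Readout is the number of GFP-expressing murine LDR cells, counted by cytometry following washing. Cells were treated with compound for 30 h at 37 C; the stably integrated CMV-GFP locus is normally silent.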
D1 agonist = agonists of human D1 dopamine receptor; P21728; activation, % at 2 µM; HEK293 T-REx D1 cells, calcium flux, agonist mode; 360,000 tested, 1% active
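Agonism was scored from calcium flux recorded over 180 s (1 read/s) after pintool compound addition, following a 10-cycle baseline. Cells were inducible force-coupled HEK293 TREx D1, plated overnight at 30 C and loaded with no-wash calcium dye.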
TRHR agonist = TRH receptor (human) agonism. TRHR cells, calcium flux fluo-8, FDSS agonist mode. activation, % at 2 µM. AID 493084. 360,000 tested, 0.18% active
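TRHR-expressing cells, plated overnight in medium with 10% serum, were loaded with fluo-8 calcium dye at room temperature. After a 10 s baseline, library compound was pin-added and calcium release was recorded kinetically (ex 480/em 530) as agonist response.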
Large screens that a line does not name were inactive. Rule as the data show it, unless noted: active = activation above about 30%; inactive = the rest.

COc1ccc(CCNC(=O)CCCCn2c(=O)c3ccccc3n(Cc3ccc(Cl)cc3)c2=O)cc1OC	D1 antag -53
CN(CC(=O)Nc1ccc(F)cc1)C(=O)CSc1nc2ncc(Cl)cc2[nH]1	none
COCCn1c(SCC(=O)Nc2ccc(F)c(Cl)c2)nc2c(oc3ccccc32)c1=O	Epigenetic derep inconclusive
O=C1OC(c2ccc(Cl)cc2)=C/C1=C/c1cccnc1	none (no result: Epigenetic derep)
Cc1ccccc1-n1c(C)nnc1SCc1nc2ccccc2s1	none
Fc1cccc(CN2CCc3nc(Nc4ccc5c(c4)OCCO5)ncc3C2)c1F	none
CC(=O)NC(c1ccc([N+](=O)[O-])cc1)c1c(O)ccc2ccccc12 (centres undefined)	none
CCN(c1ccccc1)S(=O)(=O)c1c(C)nc2scc(C)n2c1=O	none
Cc1ccc(-n2ncc3c(Nc4cccc(C)c4C)ncnc32)cc1	D1 antag -32.4
COc1ccc(-c2cn3nc(N4CCC(C(=O)NCc5ccccc5F)CC4)sc3n2)cc1	none
COc1cc(NC(=O)c2noc3c2CC(C(C)(C)C)CC3)cc(OC)c1OC (centres undefined)	none
CC(C)Cc1ccc(C(C)NC(=O)c2ccc(=O)[nH]c2)cc1 (centres undefined)	D1 agonist 49.4
Cn1c(-c2cccc(Br)c2)cnc1NCc1ccccc1O	D1 antag -35 (no result: Epigenetic derep)
Cc1ccc(S(=O)(=O)NCC2CCC(C(=O)NCc3ccccn3)CC2)cc1 (centres undefined)	none
Cc1ccc2[nH]c(=O)c3cc(C(=O)NCc4cccc(Cl)c4)sc3c2c1	none
O=C(Cn1cc(SCc2ccccc2F)c2ccccc21)N1CCCCCC1	none
CCCc1cc(=O)n2[nH]c(NCc3ccccc3OC)nc2n1	none
CCc1ccc(OCC(=O)Nc2ccc(S(=O)(=O)N3CCOCC3)cc2)cc1	D1 agonist 44 (no result: Epigenetic derep)
Cc1cc(/C=N/NC(=O)COc2cccc3cccnc23)c(C)n1-c1ccc(O)cc1	none
COc1ccc(S(=O)(=O)N(CC(=O)Nc2cc(Cl)ccc2C)Cc2ccccc2)cc1OC	none
N#C/C(=C/c1ccc(-c2ccccc2[N+](=O)[O-])o1)C(N)=O	D1 antag -41, Epigenetic derep inconclusive
CCSc1ncc(Cl)c(C(=O)Nc2sc3c(c2C(=O)NC)CCCC3)n1	Epigenetic derep 7.08µM
CCOc1ccc(S(=O)(=O)Nc2cccc(C(=O)N(C)Cc3cccc(OC)c3OC)c2)cc1	D1 antag -32 (no result: Epigenetic derep)
Cc1ccc(-c2nnc(Nc3ccc(F)cc3)c3ccccc23)cc1S(=O)(=O)NC(C)C	D1 antag -34
Cc1cc(C)cc(OCC(=O)NNC(=O)c2ccccn2)c1	D1 antag -37.8 (no result: Epigenetic derep)
O=C(C1=C[C@@H](c2ccccc2)C[C@@H](OCCCCO)O1)N1CCOCC1	D1 antag -37.4
Cc1c(C(=O)N2CCCC2)oc2c1-c1nn(CC(=O)NCCCN3CCCCC3)cc1CC2	D1 antag -31.4 (no result: Epigenetic derep)
COCCn1c(C)cc(O)c(C(c2ccccc2OC)N2CCN(c3ccccc3)CC2)c1=O (centres undefined)	TRHR enhancer 45.5
CCN1CCN(C(=O)c2ccc3c(c2)N(Cc2c(F)cccc2Cl)C(=O)c2ccccc2S3)CC1	none
O=S(=O)(NCC(c1cccnc1)N1CCN(c2ccc(F)cc2)CC1)c1cccs1 (centres undefined)	D1 antag -31
Cc1nn2c(C)c(C(=O)NCC(C)c3ccccc3)cnc2c1-c1ccccc1 (centres undefined)	TRHR enhancer 34.8
O=C(NC1CCCc2ccccc21)c1cccc(Br)c1 (centres undefined)	D1 antag -44.5
COc1ccc(C(=O)N/C(=C\c2ccc([N+](=O)[O-])cc2)C(=O)NC(CCSC)C(=O)O)cc1 (centres undefined)	D1 antag -33, D1 agonist 111
COc1ccccc1C(=O)Nc1cccc(C(=O)OCc2cc(=O)n3ccsc3n2)c1	none
CC(C)CO/N=C1/C[C@@H](O)[C@@H](O)[C@@H]2[C@@H]3C(=O)N(C4CCCCC4)C(=O)[C@H]3CC[C@H]12	none (no result: D1 PAM, D1 antag, TRHR enhancer, D1 agonist, TRHR agonist)
CN1CCN(C(=O)C2=C[C@@H](c3ccccc3)C[C@@H](OCCCCO)O2)CC1	none
Cc1nc(-c2cc(C#N)c(Sc3cccc(C(F)(F)F)c3)nc2C)cs1	D1 antag -55, D1 agonist 30
Cc1cccc(CSc2nc(=O)c3c(n2C)NC(=O)CC3c2cc(F)cc(F)c2)c1 (centres undefined)	none
CNC(=O)c1sccc1SCc1ccc(Cl)cc1Cl	TRHR enhancer 33
Cc1ccc(N2C(=O)c3ccc(C(=O)N4CCN(Cc5ccccc5)CC4)cc3C2=O)cc1	D1 antag -48, D1 agonist 58
CCOC(=O)CSc1nnc(CNC(=O)c2ccc(S(=O)(=O)N3CCOCC3)cc2)n1C	none
Cc1cc(=O)oc2cc(NC(=O)C(C)N3C(=O)C4CCCCC4C3=O)ccc12 (centres undefined)	D1 antag -43.0 (no result: Epigenetic derep)
CCOc1ccc(-c2ccc(NS(=O)(=O)c3cc(C)c(C)cc3C)cc2)nn1	none
Cc1ccc(S(=O)(=O)NCCC(=O)N2CCCCCC2)cc1	D1 antag -36.0 (no result: Epigenetic derep)
O=C(NNc1ccnc2cc(Cl)ccc12)C1CCCCC1	D1 antag -32.1
CC(C)(C)c1ccc(C(=O)COC(=O)CN2C(=O)NC3(CCCC3)C2=O)cc1	D1 antag -31 (no result: Epigenetic derep)
Cc1cccc(C)c1NC(=O)CN(C)C(C)C(=O)NCC(=O)Nc1ccc(F)c(F)c1F (centres undefined)	none (no result: Epigenetic derep)
O=C(C1=C[C@@H](c2ccc(Br)cc2)C[C@@H](OCc2ccc(CO)cc2)O1)N1CCOCC1	none
COc1ccc(CNC(=O)c2ccc3c(c2)N(Cc2cc(C)ccc2C)C(=O)CS3)cc1	none
COc1cccc(C(C2=C(O)CC(C)(C)CC2=O)C2C(=O)CC(C)(C)CC2=O)c1 (centres undefined)	TRHR enhancer 34
C=CCc1cc(OC)ccc1OCC(O)CN1CCN(c2ccc(OC)cc2)CC1 (centres undefined)	none
CC(C)(CC(=O)OCC(=O)Nc1ccccc1F)CC1=NS(=O)(=O)c2ccccc2N1	none
Cc1nc(Cl)c2c(n1)NC1=C(O2)C(=O)CCC1	D1 agonist 37.9
O=C(CCN1CCN(c2ccccc2)CC1)N/N=C/c1ccc([N+](=O)[O-])o1	D1 antag -43
CC(=O)c1cccc(NC(=O)CN2C(=O)c3cccnc3Sc3ccccc32)c1	none
Cc1ccc(S(=O)(=O)c2nc(NCCN(C)C)sc2Cl)cc1	D1 antag -37
O=C(Cn1cc(SCc2ccc(C(F)(F)F)cc2)c2ccccc21)N1CCCC1	none
O=C(CCC1N=C2c3ccccc3N=C(SCC(=O)Nc3ccc(F)cc3)N2C1=O)NCc1cccs1 (centres undefined)	none
Cc1ccccc1C(=O)Nc1cccc(-c2cn3cccnc3n2)c1	none
N#Cc1nc(/C=C/c2ccc(F)cc2)oc1N1CCCCCC1	none
CCCOC(=O)CN1C(=O)c2ccc(C(=O)OCCC)cc2C1=O	none
